MCF10A rereplic – induces DNA re-replication in MCF 10a normal breast cells; AID 624296; 2.9% of 350,000 active; Potency, µM (doses to about 46.1 µM), actives largely listed as activators; MCF 10A DNA re-replication, Hoechst nuclear intensity, 48 h; also: nearly all actives have a fitted effect of over 50% in size
HT1080NT lethal – kills 2HG-producing HT-1080-NT fibrosarcoma cells. HT-1080-NT fibrosarcoma viability, CellTiter-Glo ATP luminescence, 48 h. Potency, µM (top dose mostly 46.1 µM), usual class: cytotoxic. 1.6% of 360,000 active;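 also: NT is the 2HG producing partner of a matched IDH1 knockdown line; nearly all actives have a fitted effect of over 55% in size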
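A 48-hour cytotoxicity screen used HT-1080-NT cells plated 2 hours before compound delivery. ATP-based CellTiter-Glo luminescence measured viability, normalized to DMSO and no-cell controls.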
HT1080 IDH1KD tx – toxicity to HT-1080 IDH1 knockdown cells (counter line) | HT-1080 IDH1 knockdown viability, ATP luminescence, 48 h | Potency, µM (titrated, usually from 46.1 µM), usual class: cytotoxic | 2% of 360,000 active
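% activity derives from luminescence (CellTiter-Glo), normalised to DMSO and no-cell wells. HT-1080-IDH1KD cells, 750/well, had 48 h compound exposure at 37 °C.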
SW480 rerep – DNA re-replication induction in SW480 cells; SW480 DNA re-replication, Hoechst DNA content imaging, 48 h; Potency, µM (highest dose often 46.1 µM), hits mostly activators; 1.8% of 340,000 active; also: nearly all actives have a fitted effect of over 55% in size
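Compounds, transferred as 23 nL by pin tool, were incubated with cells for 48 hr; DNA content per nucleus was then quantified by Hoechst staining and fluorescence plate imaging.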
KB-3-1 cytotox – kills parental KB-3-1 adenocarcinoma cells. 1.4% of 400,000 active. Potency, µM (doses to about 46.1 µM), usual class: cytotoxic. AID 1347075. KB-3-1 viability, CellTiter-Glo ATP luminescence, 72 h; also: nearly all actives have a fitted effect of over 60% in size
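Viability of parental KB-3-1 cells, measured by CellTiter-Glo luminescence, followed a 72 h incubation at 37 °C with pinned compounds in phenol-red-free DMEM containing 10% FBS.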
KB-V1 MDR tox – KB-V1 MDR subline cytotoxicity. KB-V1 MDR cells viability, CellTiter-Glo, 72 h. Potency, µM (series often up to 46.1 µM), most hits filed as cytotoxic. 3.4% of 400,000 active. AID 1347076; also: nearly all actives have a fitted effect of over 60% in size
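Compound-treated KB-V1 multidrug-resistant cells, 72 h, 37 degrees C; viability by CellTiter-Glo. Fitted qHTS curves give the values.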
Each line names hits and unclear results; the compound was inactive in the other large screens; ! = not confirmed by another sample. Only some compounds are listed: those with a hit (about 8% of all), similar ones and a draw of the others. Calls follow the shape of the dose curve; as a rule, active = well fitted curve in the direction sought with a large enough effect; inconclusive = small, poorly fitted or top-dose-only effect, or another doubt; inactive = no such curve, though single readings can be large; an effect the other way counts as inactive or inconclusive.

CCOc1ccccc1NC(=O)c1ccccc1N(C)S(C)(=O)=O	none
O=C1CC(c2cc(Br)ccc2F)c2cc3c(cc2N1)CCC3 (centres undefined)	MCF10A rereplic 1.46µM, HT1080NT lethal 1.78µM, HT1080 IDH1KD tx 1.26µM, SW480 rerep 1.16µM, KB-3-1 cytotox 1.64µM, KB-V1 MDR tox inconclusive
CCc1ccc(-n2c(SCC(=O)c3ccc4c(c3)NC(=O)CO4)nc3ccccc3c2=O)cc1	KB-3-1 cytotox 21µM, KB-V1 MDR tox inconclusive
Nc1nc(Br)c2ccccc2c1-c1ccccc1	MCF10A rereplic 22µM, SW480 rerep inconclusive
C=CCn1c(O)c(N=NC(=S)Nc2ccccc2F)c2ccccc21	HT1080 IDH1KD tx inconclusive, KB-3-1 cytotox inconclusive
CCCN1C2=NCCN2c2cc(C)c(C)cc21	KB-V1 MDR tox inconclusive
Cc1cc(C)n(-c2nc(N(C)C)nc(N(C)C)n2)n1	HT1080NT lethal 7.1µM, HT1080 IDH1KD tx 6.3µM
C#CCOCCOCCOCCNc1nc(N2CCN(C(=O)[C@H](CCCCN)n3cc(CCCC)nn3)CC2)nc(N2CCN(C(=O)[C@H](CCCCN)n3cc(CCCC)nn3)CC2)n1	none
Cc1ccc(S(=O)(=O)NCC(=O)OCC(=O)Nc2cccc(S(=O)(=O)NC3=NCCCCC3)c2)cc1C	none
CN1C(=O)CC(N2CCN(CC(N)=O)CC2)C1=O (centres undefined)	none
Cc1cccn2c(=O)c3cc(C#N)c(=N)n(CCCN4CCOCC4)c3nc12	MCF10A rereplic inconclusive, SW480 rerep 4.11µM, KB-3-1 cytotox inconclusive
COc1ccc(NC(=O)CN(C)C(=O)C2CC(=O)N(Cc3ccc(C)cc3)C2)cc1 (centres undefined)	none
COc1nc(-c2ccccc2)cc(-c2ccc(OC)c(OC)c2)n1	MCF10A rereplic inconclusive, HT1080 IDH1KD tx inconclusive, SW480 rerep inconclusive, KB-V1 MDR tox 8.2µM
Cc1ccc(NCCC(=O)c2cccc([N+](=O)[O-])c2)cc1	MCF10A rereplic 6.5µM, HT1080NT lethal inconclusive, HT1080 IDH1KD tx inconclusive, SW480 rerep inconclusive
CN1CCN(C(=O)c2cc3c(c(-c4cccc(C#CC(C)(C)O)c4)n2)[C@@H](CCO)N(S(=O)C(C)(C)C)C3)CC1 (some centres undefined)	KB-V1 MDR tox inconclusive (no result: MCF10A rereplic, SW480 rerep)
O=C(CN1CCc2ccccc21)NN1CC(=O)N(c2ccc(Cl)cc2)CC1=O	KB-V1 MDR tox inconclusive
O=C(CCC(=O)Nc1ccc(Cl)cc1Cl)N/N=C/c1ccc([N+](=O)[O-])o1	MCF10A rereplic inconclusive, HT1080NT lethal inconclusive, HT1080 IDH1KD tx inconclusive, SW480 rerep 4.6µM, KB-3-1 cytotox inconclusive, KB-V1 MDR tox inconclusive
COc1ccc(-c2csc(=Nc3ccccc3)n2CCO)cc1	MCF10A rereplic inconclusive, KB-3-1 cytotox 11.6µM, KB-V1 MDR tox 7.31µM
Cc1ccc(C)c(NC(=O)CSc2nc(C)cs2)c1	none
CCOC(=O)C1=C(C)N=C2SCCC(=O)N2[C@@H]1c1cccs1	none
CCS(=O)(=O)c1ccc(NC(=O)c2ccccc2Cl)c(O)c1	none
O=C(C[n+]1ccccc1)N/N=C/c1ccccc1F	none
COc1ccc(/C=C/C(=O)N2c3ccccc3Sc3ccc(C(F)(F)F)cc32)cc1	KB-V1 MDR tox inconclusive
CCOC(=O)c1c(NC(=O)CSc2nncs2)sc(C)c1-c1ccccc1	MCF10A rereplic 7.3µM, HT1080 IDH1KD tx inconclusive, KB-3-1 cytotox inconclusive, KB-V1 MDR tox 7.3µM
CCCCCCCCCCCCCCCC[n+]1cccc(C(=O)N(CC)CC)c1	MCF10A rereplic inconclusive, HT1080NT lethal inconclusive, HT1080 IDH1KD tx 21µM!, SW480 rerep 21µM, KB-3-1 cytotox 13µM!
CCCCN(C(=O)CSc1nc2ccccc2n1CC)C1CCS(=O)(=O)C1 (centres undefined)	KB-V1 MDR tox 5.8µM
Cc1nnn(-c2nonc2N)c1C(=O)N/N=C/c1cccc2ccccc12	SW480 rerep inconclusive
COC(=O)C(NC(=O)c1ccccc1Cl)(Nc1ncc(S(=O)(=O)c2ccc([N+](=O)[O-])cc2)s1)C(F)(F)F (centres undefined)	MCF10A rereplic inconclusive, SW480 rerep inconclusive, KB-3-1 cytotox inconclusive, KB-V1 MDR tox 13µM
CCc1ccc(/C=N\NC(=O)c2ccc(Br)o2)s1	KB-V1 MDR tox 18µM
COc1ccc2c(=O)c3c(=O)n(Cc4ccco4)c(C(C)C)nc3oc2c1	KB-V1 MDR tox 20.6µM
Cc1csc(=Nc2c(C)n(C)n(-c3ccccc3)c2=O)n1Cc1ccccc1	none
CCOC(=O)c1c(C)[nH]c(C)c1S(=O)(=O)N1CCC(C(=O)N2CCN(c3cc(C)ccc3C)CC2)CC1	KB-3-1 cytotox 16µM (no result: MCF10A rereplic, HT1080NT lethal, HT1080 IDH1KD tx, SW480 rerep)
S=C(NCc1ccco1)Nc1ccc(Br)cc1Cl	KB-3-1 cytotox inconclusive
CCOC(=O)c1cc(C)sc1NC(=O)CSc1nnnn1C	none
O=C1N=C(N2CCN(c3ccccc3)CC2)SC1Cc1ccccc1 (centres undefined)	KB-V1 MDR tox 16.4µM
COc1ccc(CC(=O)N2CCC(CCC(=O)Nc3ccccc3)CC2)cc1	MCF10A rereplic 23µM (no result: KB-3-1 cytotox, KB-V1 MDR tox)
COC(=O)C1=C(C)NC(=O)CC1c1ccccc1F (centres undefined)	MCF10A rereplic 5.8µM, SW480 rerep inconclusive
CCOC(=O)C1CCN(C(=O)C2CCN(S(=O)(=O)c3cc(Cl)ccc3Cl)CC2)CC1	KB-V1 MDR tox 23µM
Cc1cccc(COC[C@H](Cc2ccccc2)N2CCN(C(=O)c3cccc(Cl)c3)CCC2=O)c1	HT1080 IDH1KD tx inconclusive, KB-3-1 cytotox inconclusive, KB-V1 MDR tox 18µM (no result: MCF10A rereplic, SW480 rerep)
Cc1oc(-c2ccccc2F)nc1CN1CCC(C(=O)NC2CCCc3ccccc32)CC1 (centres undefined)	KB-V1 MDR tox 8.2µM
COc1ccccc1C(=O)NNC1=C(C(=O)C(F)(F)F)CCC1	MCF10A rereplic 4.11µM, HT1080NT lethal 3.55µM, HT1080 IDH1KD tx 2.24µM, SW480 rerep 2.59µM
Clc1ccc(-c2nnnn2-c2ccc(Cl)cc2)cc1	HT1080NT lethal inconclusive, KB-3-1 cytotox inconclusive
CCOC(=O)C1CCN(c2c(-c3ccccc3)c3cc(Cl)ccc3[nH]c2=O)CC1	SW480 rerep inconclusive
O=C(Nc1ccc2oc(-c3cccnc3)nc2c1)c1ccc(-c2ccc(Cl)cc2)o1	none (no result: MCF10A rereplic, HT1080NT lethal, HT1080 IDH1KD tx, SW480 rerep)
O=C(Cn1c(=O)c2sccc2n(Cc2cccc([N+](=O)[O-])c2)c1=O)NCCc1ccccc1	HT1080 IDH1KD tx inconclusive, KB-V1 MDR tox 8.2µM
Cc1oc2c(c1C(=O)c1ccccc1)C(=O)C(=O)c1ccccc1-2	MCF10A rereplic inconclusive, HT1080NT lethal 18µM, HT1080 IDH1KD tx 18µM, SW480 rerep inconclusive, KB-3-1 cytotox inconclusive
O=C(O)CSCC(=O)Nc1cc(C(F)(F)F)ccc1Cl	none
COc1ccc(NC(=O)CSc2nc(=O)n(CCN3CCOCC3)c3c2CCC3)c(OC)c1	none
CC(=O)[C@@]1(O)Cc2c(O)c3c(c(O)c2[C@H](O[C@H]2C[C@H](N)[C@H](O)[C@H](C)O2)C1)C(=O)c1ccccc1C3=O	KB-3-1 cytotox 0.18µM, KB-V1 MDR tox inconclusive (no result: MCF10A rereplic, HT1080NT lethal, HT1080 IDH1KD tx, SW480 rerep)
CC(C)CNC(=O)c1ccccc1NC(=O)c1ccccc1N(C)S(=O)(=O)c1ccccc1	none
O=Cc1cc(N=Nc2ccccc2Cl)ccc1O	HT1080NT lethal inconclusive, HT1080 IDH1KD tx inconclusive, KB-3-1 cytotox inconclusive, KB-V1 MDR tox inconclusive

Screening results from PubChem.
